An excerpt weighted towards active compounds, which were near 2.7% of everything screened.
MPTP inh: permeability transition pore inhibition; isolated mouse mitochondria, Ca2+ swelling absorbance, 30 min; inhibition, % at 10 µM; 360,000 compounds, 1.4% hits; AID 602449;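 active = inhibition of 50% or more, scaled per plate between neutral and stimulator controls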;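 also: 0% = DMSO wells given calcium and 100% = 1 mM EGTA wells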
TAG inh: inhibitors of triacylglycerol accumulation; 230,000 compounds, 0.66% hits; H9c2 cells, Nile Red lipid (TAG) fluorescence; cells loaded with 200 µM oleic acid; inhibition, % at 12.5 µM;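 active = pattern-corrected inhibition of lipid staining of at least 50% with the nuclear-stain viability signal not falling by more than 50%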;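 also: 0% = DMSO wells and 100% = triacsin C control wells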
NadD block: blocks S. aureus nicotinate mononucleotide adenylyltransferase; purified NadD enzyme, colorimetric absorbance read-out; inhibition, % at 20 µM; 360,000 compounds, 0.78% hits; AID 602399; in the data active = inhibition above about 26%
aDG glyco act: increases alpha dystroglycan glycosylation. Pro5-aDG cells, alpha-DG glycosylation AlphaScreen (IIH6); 0% Pro5, 100% B10-LARGE cell signal. activation, % at 10 µM. 360,000 compounds, 0.22% hits;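 active = activation of at least 8% versus controls, or a plate z-score of at least 8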;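 also: Pro5 are CHO cells carrying HIG-tagged alpha-DG that lacks glycosylation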
Active calls of the source: *; . = no result given.

SMILES	MPTP inh	TAG inh	NadD block	aDG glyco act
CC(=O)n1cc(N(C(=O)CCl)c2ccc(C)cc2)c2ccccc21	1	65*	1	0
CCOc1ccc(-c2nn(-c3ccccc3)cc2/C=C2\SC(N)=NC2=O)cc1C	0	17	32*	2
CC1=NN(c2ccccc2)C(=O)/C1=C/C=C/c1ccc(N(C)C)cc1	24	66*	4	-1
FC(F)(F)c1ccc(CN2C[C@@H]3C(c4ccccc4)C4(c5cccnc5)CC3(C4)[C@H]2c2ccccc2)cc1 (some centres not stated)	2	-24	25	0
N#Cc1cccc(NC(=O)CSc2ccc3c4c(cccc24)C(=O)c2ccccc2-3)c1	3	-137	13	0
CCOC(=O)C1CCN(C(=O)Nc2ccc3nc(-c4ccco4)c(-c4ccco4)nc3c2)CC1	-2	.	66*	0
C=CCn1c(SCC(=O)NCCCC)nc2scc(-c3ccco3)c2c1=O	-6	-4	38*	0
OCCN1CCN(CC(O)COc2ccc(Cl)cc2)CC1 (configuration not stated)	3	15	-3	0
Oc1c(Br)cc(Br)cc1CNc1cccc2cccnc12	6	8	57*	1
COCC(=O)Nc1cc(Cl)ccc1C	-1	2	23	0
O=C(NCc1n[nH]c(=S)n1-c1cccc(C(F)(F)F)c1)c1ccco1	0	.	1	0
COc1ccc(NC(=O)CN2CCC(C)CC2)c([N+](=O)[O-])c1	-1	.	5	0
CC1=CC(C)(C)N2C(=O)C3(NCCc4c3[nH]c3ccccc43)c3cc(C)cc1c32 (configuration not stated)	3	68*	1	0
O=[N+]([O-])c1ccccc1N/N=C/c1c[nH]c2ccccc12	9	82*	-4	-1
Cc1cc(C(=O)COC(=O)c2cc(O)c3ccccc3c2O)c(C)n1CC1CCCO1 (configuration not stated)	0	15	36*	0
O=C(CSc1n[nH]c(=O)[nH]c1=O)Nc1ccc2c(c1)C(=O)c1ccccc1C2=O	1	27	54*	0
CCOC(=O)C1(Cc2ccccc2C(F)(F)F)CCN(C2CCN(C(C)C)CC2)CC1	2	3	-6	4
CC(=O)C1(C)C(=O)N(c2ccc(F)cc2)C(=O)N1c1ccc(F)cc1 (configuration not stated)	-2	-14	1	0
Cc1cc(C)c2nc(-c3ccccn3)cc(C(=O)Nc3ccc(S(=O)(=O)Nc4cc(C)on4)cc3)c2c1	4	.	61*	0
O=C1OCC2=C1C(c1ccc3c(c1)OCO3)c1cc3c(cc1O2)OCO3 (configuration not stated)	0	28	-3	0
CN(C)C(=O)OCC1COc2ccccc2O1 (configuration not stated)	1	.	-5	0
O=C(O)c1cccc(-c2ccc(/C=C3/SC(=Nc4ccccc4)N(Cc4cccnc4)C3=O)o2)c1	2	.	32*	0
COc1ccc2c(c1)C(=O)C(=O)N2CCS(=O)(=O)c1ccccc1	-1	.	-3	1
CCCCOc1ccc(CSC(CC(=O)O)C(=O)O)cc1 (configuration not stated)	2	-5	-1	0
C=CCn1c(C)cc(C(=O)CSc2nc3ccccc3c(=O)[nH]2)c1C	15	-1	10	1
C(=C\c1ccco1)/C1=NN(c2ccccc2)C(c2ccco2)C1 (configuration not stated)	6	3	22	7.2*
CCC1=NN2C(=N)/C(=C\c3ccc(OCc4cc(=O)n5nc(CC)sc5n4)c(OC)c3)C(=O)N=C2S1	0	.	44*	0
O=[N+]([O-])c1ccc(N/N=C/c2c[nH]c3ccccc23)cc1	6	-37	2	2
C=CC[C@H](CC(=O)N(CCO)Cc1ccccc1)C(=O)N[C@@H](C)COC(=O)[C@@H](CC=C)Cc1ccc(F)cc1	0	22	-7	0
Cc1ccc(S(=O)(=O)NC(=O)C2CCCCC2)cc1	0	-9	-10	6
